Results on 11 molecules are retold here after paper PMC12864922, “TDP-43 directly inhibits mRNA accumulation in neurites through modulation of mRNA stability”.

In all, about 9,900 sequences were measured (“r (bound/input frequency ratio)”: median about 0.7, highest 2% from about 6.5 on). The sample as a whole holds a higher share of the highest values than the screen did.

To fix the notation:
B1: ENSMUSG00000043670.201|Diras1 (ssRNA)
RNA: GGGAGUUCUACAGUCCGACGAUCGCUUCGAUAUCCGCAUGCUAUGAGUGGCUCCUGGGCCUGUGUCCCACCCAGAUGAGGGUGACUUAGAAUUCUGUGUUUAUGUGCCUGUGUGUGUGGAUGGGUGUGUGUCUGUCUUGGGAUGGGGUGUUCUUGCACCACUUUGUGUUCUUAGUGAGACCACAGUGUAAGUGGCCGUGUGUGUGUGUGGGGGGGGGCACCUAGACAUUGUGGUGUGUCUGUAUGGCUCUGUGUUUUCAGGGGUGGGUGACACAGGCCUGUCUGAUGAGCACCAGGUCUGUUCCUCUUGCGGUCGCACUAGUGUGGAAUUCUCGGGUGUCAAGG
B2: ENSMUSG00000043670.216|Diras1 (ssRNA)
RNA: GGGAGUUCUACAGUCCGACGAUCGCUUCGAUAUCCGCAUGCUAGUCUUGGGAUGGGGUGUUCUUGCACCACUUUGUGUUCUUAGUGAGACCACAGUGUAAGUGGCCGUGUGUGUGUGUGGGGGGGGGCACCUAGACAUUGUGGUGUGUCUGUAUGGCUCUGUGUUUUCAGGGGUGGGUGACACAGGCCUGUCUGAUGAGCACCAGGUCUGUUCCAGGCUGUGGCAAGCUGGCUCCUGGCUCAGAAGUGACAAAGCUGCAGUACAGAGGCCUCAGUGUGAGGUCAUCACCUCACAGUGGCUACACUCUUGCGGUCGCACUAGUGUGGAAUUCUCGGGUGUCAAGG
B3: ENSMUSG00000043670.196|Diras1 (ssRNA)
RNA: GGGAGUUCUACAGUCCGACGAUCGCUUCGAUAUCCGCAUGCUAUGUGGUAUCUGCGAGACUGUCCAGGAGACUUGAGUGGCUCCUGGGCCUGUGUCCCACCCAGAUGAGGGUGACUUAGAAUUCUGUGUUUAUGUGCCUGUGUGUGUGGAUGGGUGUGUGUCUGUCUUGGGAUGGGGUGUUCUUGCACCACUUUGUGUUCUUAGUGAGACCACAGUGUAAGUGGCCGUGUGUGUGUGUGGGGGGGGGCACCUAGACAUUGUGGUGUGUCUGUAUGGCUCUGUGUUUUCAGGGGUGGGUGACACCUCUUGCGGUCGCACUAGUGUGGAAUUCUCGGGUGUCAAGG
B4: ENSMUSG00000043670.195|Diras1 (ssRNA)
RNA: GGGAGUUCUACAGUCCGACGAUCGCUUCGAUAUCCGCAUGCUAAGCCCCUGUGGUAUCUGCGAGACUGUCCAGGAGACUUGAGUGGCUCCUGGGCCUGUGUCCCACCCAGAUGAGGGUGACUUAGAAUUCUGUGUUUAUGUGCCUGUGUGUGUGGAUGGGUGUGUGUCUGUCUUGGGAUGGGGUGUUCUUGCACCACUUUGUGUUCUUAGUGAGACCACAGUGUAAGUGGCCGUGUGUGUGUGUGGGGGGGGGCACCUAGACAUUGUGGUGUGUCUGUAUGGCUCUGUGUUUUCAGGGGUGGGCUCUUGCGGUCGCACUAGUGUGGAAUUCUCGGGUGUCAAGG
B5: ENSMUSG00000043670.197|Diras1 (ssRNA)
RNA: GGGAGUUCUACAGUCCGACGAUCGCUUCGAUAUCCGCAUGCUAAUCUGCGAGACUGUCCAGGAGACUUGAGUGGCUCCUGGGCCUGUGUCCCACCCAGAUGAGGGUGACUUAGAAUUCUGUGUUUAUGUGCCUGUGUGUGUGGAUGGGUGUGUGUCUGUCUUGGGAUGGGGUGUUCUUGCACCACUUUGUGUUCUUAGUGAGACCACAGUGUAAGUGGCCGUGUGUGUGUGUGGGGGGGGGCACCUAGACAUUGUGGUGUGUCUGUAUGGCUCUGUGUUUUCAGGGGUGGGUGACACAGGCCUCUCUUGCGGUCGCACUAGUGUGGAAUUCUCGGGUGUCAAGG
B6: ENSMUSG00000043670.204|Diras1|34:38;48:57;63:70;103:107;136:148;172:177;180:184;189:193 (ssRNA)
RNA: GGGAGUUCUACAGUCCGACGAUCGCUUCGAUAUCCGCAUGCUAGUGUCCCACCCAGAUGAGGGUGACUUAGAAUUCACACAUUAUGUGCCACACACACACGAUGGCACACACACUGUCUUGGGAUGGGGUGUUCUUGCACCACUUACACAUCUUAGUGAGACCACAGUGUAAGUGGCCCACACACACACACGGGGGGGGCACCUAGACAUUGUGCACACACUCAUACGCUCACACAUUUCAGGGGUGGGUGACACAGGCCUGUCUGAUGAGCACCAGGUCUGUUCCAGGCUGUGGCAAGCUGGCUCUUGCGGUCGCACUAGUGUGGAAUUCUCGGGUGUCAAGG
B7: ENSMUSG00000043670.204|Diras1 (ssRNA)
RNA: GGGAGUUCUACAGUCCGACGAUCGCUUCGAUAUCCGCAUGCUAGUGUCCCACCCAGAUGAGGGUGACUUAGAAUUCUGUGUUUAUGUGCCUGUGUGUGUGGAUGGGUGUGUGUCUGUCUUGGGAUGGGGUGUUCUUGCACCACUUUGUGUUCUUAGUGAGACCACAGUGUAAGUGGCCGUGUGUGUGUGUGGGGGGGGGCACCUAGACAUUGUGGUGUGUCUGUAUGGCUCUGUGUUUUCAGGGGUGGGUGACACAGGCCUGUCUGAUGAGCACCAGGUCUGUUCCAGGCUGUGGCAAGCUGGCUCUUGCGGUCGCACUAGUGUGGAAUUCUCGGGUGUCAAGG
B8: ENSMUSG00000043670.199|Diras1 (ssRNA)
RNA: GGGAGUUCUACAGUCCGACGAUCGCUUCGAUAUCCGCAUGCUAGUCCAGGAGACUUGAGUGGCUCCUGGGCCUGUGUCCCACCCAGAUGAGGGUGACUUAGAAUUCUGUGUUUAUGUGCCUGUGUGUGUGGAUGGGUGUGUGUCUGUCUUGGGAUGGGGUGUUCUUGCACCACUUUGUGUUCUUAGUGAGACCACAGUGUAAGUGGCCGUGUGUGUGUGUGGGGGGGGGCACCUAGACAUUGUGGUGUGUCUGUAUGGCUCUGUGUUUUCAGGGGUGGGUGACACAGGCCUGUCUGAUGAGCACUCUUGCGGUCGCACUAGUGUGGAAUUCUCGGGUGUCAAGG
B9: ENSMUSG00000043670.200|Diras1 (ssRNA)
RNA: GGGAGUUCUACAGUCCGACGAUCGCUUCGAUAUCCGCAUGCUAGAGACUUGAGUGGCUCCUGGGCCUGUGUCCCACCCAGAUGAGGGUGACUUAGAAUUCUGUGUUUAUGUGCCUGUGUGUGUGGAUGGGUGUGUGUCUGUCUUGGGAUGGGGUGUUCUUGCACCACUUUGUGUUCUUAGUGAGACCACAGUGUAAGUGGCCGUGUGUGUGUGUGGGGGGGGGCACCUAGACAUUGUGGUGUGUCUGUAUGGCUCUGUGUUUUCAGGGGUGGGUGACACAGGCCUGUCUGAUGAGCACCAGGUCUCUUGCGGUCGCACUAGUGUGGAAUUCUCGGGUGUCAAGG
B10: ENSMUSG00000043670.213|Diras1 (ssRNA)
RNA: GGGAGUUCUACAGUCCGACGAUCGCUUCGAUAUCCGCAUGCUAGUGGAUGGGUGUGUGUCUGUCUUGGGAUGGGGUGUUCUUGCACCACUUUGUGUUCUUAGUGAGACCACAGUGUAAGUGGCCGUGUGUGUGUGUGGGGGGGGGCACCUAGACAUUGUGGUGUGUCUGUAUGGCUCUGUGUUUUCAGGGGUGGGUGACACAGGCCUGUCUGAUGAGCACCAGGUCUGUUCCAGGCUGUGGCAAGCUGGCUCCUGGCUCAGAAGUGACAAAGCUGCAGUACAGAGGCCUCAGUGUGAGGUCAUCUCUUGCGGUCGCACUAGUGUGGAAUUCUCGGGUGUCAAGG
B11: ENSMUSG00000043670.206|Diras1 (ssRNA)
RNA: GGGAGUUCUACAGUCCGACGAUCGCUUCGAUAUCCGCAUGCUAGAUGAGGGUGACUUAGAAUUCUGUGUUUAUGUGCCUGUGUGUGUGGAUGGGUGUGUGUCUGUCUUGGGAUGGGGUGUUCUUGCACCACUUUGUGUUCUUAGUGAGACCACAGUGUAAGUGGCCGUGUGUGUGUGUGGGGGGGGGCACCUAGACAUUGUGGUGUGUCUGUAUGGCUCUGUGUUUUCAGGGGUGGGUGACACAGGCCUGUCUGAUGAGCACCAGGUCUGUUCCAGGCUGUGGCAAGCUGGCUCCUGGCUCAGCUCUUGCGGUCGCACUAGUGUGGAAUUCUCGGGUGUCAAGG

The target of this assay is TDP-43 (Homo sapiens, UniProt Q13148 1-414). In words: RNA Bind-n-Seq with designed 260-mer pool; 25 mM Tris-HCl, 150 mM KCl, 3 mM MgCl2, BSA (printed 500 mg/mL), 20 units/mL SUPERase IN; pH not stated; 500 nM RNA pool, 1 h, 4 C; TDP-43 5, 50, 500 nM; high values mean tight binding. The conditions noted are these: protein: recombinant; tags: SBP (GST cleaved off with PreScission; pGEX-GST-SBP). A digest of the protocol: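 Streptavidin beads captured recombinant SBP-tagged TDP-43 at 5, 50 or 500 nM, and the beads were incubated for 1 h at 4 °C with 500 nM of an in vitro-transcribed pool of 260-nt 3′ UTR oligos in 25 mM Tris-HCl, 150 mM KCl, 3 mM MgCl2, BSA and SUPERase IN. After washing, bound RNA was eluted with biotin, reverse transcribed, PCR-amplified and sequenced. Binding is reported as R, the mapped-read-normalized abundance of each oligo in the bound sample divided by its abundance in the input. Two independent protein batches served as duplicates.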
TDP-43, sequence (Q13148 whole entry): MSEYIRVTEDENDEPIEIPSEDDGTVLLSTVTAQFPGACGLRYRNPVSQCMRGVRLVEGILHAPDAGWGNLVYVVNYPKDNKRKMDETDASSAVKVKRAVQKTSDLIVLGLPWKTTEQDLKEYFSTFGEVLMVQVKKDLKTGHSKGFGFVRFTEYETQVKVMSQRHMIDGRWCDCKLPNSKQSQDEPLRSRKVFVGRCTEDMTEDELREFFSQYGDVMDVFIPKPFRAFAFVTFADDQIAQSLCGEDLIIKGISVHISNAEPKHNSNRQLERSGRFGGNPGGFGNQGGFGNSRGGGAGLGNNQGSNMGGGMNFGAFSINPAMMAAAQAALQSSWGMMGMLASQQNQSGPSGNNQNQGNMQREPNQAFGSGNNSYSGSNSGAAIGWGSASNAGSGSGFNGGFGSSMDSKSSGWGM
With B1, the binding signal was 4.7 R (bound/input frequency ratio).
Take B2: the binding signal is 3.28 R (bound/input frequency ratio).
In the case of B3, the binding signal was 6.21 R (bound/input frequency ratio).
As for B4, the binding signal was 5.71 R (bound/input frequency ratio).
On to B5, for which the binding signal is 7.91 R (bound/input frequency ratio).
To B6 belongs 1.1 R (bound/input frequency ratio); to B7, 6.58 R (bound/input frequency ratio).
B8: the binding signal is 5.44 R (bound/input frequency ratio).
Regarding B9, the binding signal was 11.3 R (bound/input frequency ratio).
Turning to B10, the binding signal is 6.42 R (bound/input frequency ratio).
Consider B11, for which the binding signal is 6.69 R (bound/input frequency ratio).
